Screening data from PubChem.
SKN-1 block: C. elegans SKN-1 inhibition; C. elegans VP596 Pgst-4::GFP/RFP ratio, acrylamide-induced, 24 h; inhibition, % at 21.8 µM; hit rate 0.49% among 360,000;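 active = interference check ratio from 0.5 to 1.5 plus GFP to RFP signal ratio inhibition reaching or exceeding a fixed threshold, cut at about 30% in these data, passing the limit was not always enough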
ATG4B inhibitor: ATG4B (human) cysteine protease inhibition. Q9Y4P1. ATG4B cleavage of LC3-PLA2, NBD-HPC fluorescence, 1 h. inhibition, % at 8.33 µM. hit rate 0.51% among 340,000. AID 504462; in the data active = inhibition above about 40%
Target sequence (Q9Y4P1 whole entry, looked up): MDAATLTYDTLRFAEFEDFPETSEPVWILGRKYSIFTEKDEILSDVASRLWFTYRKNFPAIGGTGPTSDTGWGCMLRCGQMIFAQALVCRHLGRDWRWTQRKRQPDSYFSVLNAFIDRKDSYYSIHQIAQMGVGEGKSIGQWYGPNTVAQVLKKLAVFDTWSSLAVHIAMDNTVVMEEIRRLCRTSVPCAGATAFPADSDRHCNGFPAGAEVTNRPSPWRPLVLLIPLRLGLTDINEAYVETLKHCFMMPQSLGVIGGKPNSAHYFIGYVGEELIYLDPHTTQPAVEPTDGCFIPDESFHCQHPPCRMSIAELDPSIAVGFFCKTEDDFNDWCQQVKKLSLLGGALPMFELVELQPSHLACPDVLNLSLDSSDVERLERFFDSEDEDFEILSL
M1 ag: human M1 muscarinic receptor agonism; P11229; CHO-K1 hM1, Fluo-8 calcium fluorescence, agonist mode; 0% DMSO, 100% acetylcholine EC100; activation, % at 3 µM; hit rate 0.33% among 360,000; AID 588814;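 active = activation above the run's mean compound activation plus 3 SD, cut at about 16% in these data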;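 also: peak over basal fluorescence ratio within a 140 s kinetic read after compound addition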
M1 PAM: human CHRM1 positive allosteric modulation | CHO-K1 hM1, Fluo-8 calcium fluorescence, ACh EC20; 0% = ACh EC20, 100% = maximal ACh | hit rate 0.088% among 360,000 | activation, % at 3 µM | AID 588819 | P11229; in the data active = activation above about 19%, passing the limit was not always enough
M1 antag: blocks human M1 muscarinic receptor; AID 588852; hit rate 1.3% among 360,000; inhibition, % at 3 µM; CHO-K1 hM1, Fluo-8 calcium fluorescence, ACh EC80 antagonist; P11229;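 active = percent inhibition above its own plate's cutoff, namely the mean of that plate's compound wells plus 3 SD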;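 also: peak over basal fluorescence ratio during 140 s after agonist addition; 0% = ACh EC80 plus DMSO and 100% = DMSO alone without agonist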
Myeloid diff MLP: myeloid differentiation induction | ER-HoxA9 myeloid progenitors, lysozyme-GFP differentiation, flow cytometry | calls only at 10 µM | hit rate 1% among 360,000;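 active = normalized GFP-positive differentiation at or above the plate's own cutoff, the solvent-only control mean plus 3 SD; inconclusive = no clear call, values can overlap the other calls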;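 also: cells exposed to compound for four days before flow analysis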
* hit, by the source's call; i = inactive; ? = inconclusive; / = not tested or not shown; + = active, no number. Shown are actives, neighbours in structure and some others; about 3.5% of the full set was active somewhere.

SMILES | SKN-1 block | ATG4B inhibitor | M1 ag | M1 PAM | M1 antag | Myeloid diff MLP
C(=C\c1ccccc1)/CN1CCN(C(c2ccnc3ccccc23)c2nnnn2C2CCCC2)CC1 (stereo not given) | 15.0 | / | -5.7 | -25.8 | 69.8* | i
CSc1ccc(C2=C/C(=C3/SC(=S)NC3=O)c3ccccc3O2)cc1 | 21.4 | -0.4 | -1.2 | 14.6 | -13.8 | +
Cc1nc2c(OCc3ccc(Cl)cc3)cccn2c1N(C)C(=O)CCC1CCCC1 | 2.8 | / | -8.0 | -3.3 | -11.9 | i
COc1ccc(Cl)cc1NC(=O)Cn1c(C)csc1=O | -1.9 | 3.0 | -3.4 | 3.2 | -0.3 | i
Cc1ccc(-c2nnn(CC(=O)NCC3COCCO3)n2)o1 (stereo not given) | 41.7* | -5.6 | 0.4 | 5.4 | -9.1 | i
O=C(COC(=O)c1ccccc1OCc1ccccc1Cl)NCC1CCCO1 (stereo not given) | 5.7 | 4.9 | -5.9 | 3.2 | -9.3 | i
Cc1ccc(NC(=O)NCc2cccnc2)cc1 | 1.1 | 2.9 | -1.1 | 0.2 | -1.9 | i
CCOC(=O)C(=CNc1nc(-c2ccc3ccccc3c2)cs1)C(=O)OCC | 7.0 | 4.2 | -2.2 | -0.1 | 0.7 | i
CC1CN(S(=O)(=O)c2cccc(C(=O)OCC(=O)Nc3ccc4c(c3)OCO4)c2)CC(C)O1 (stereo not given) | 43.8* | -13.9 | -4.7 | 1.6 | 3.1 | i
COc1ccc(CN(C(=O)c2snc(C(N)=O)c2N)C(C(=O)NC2CCCC2)c2cc(OC)ccc2OC)cc1 (stereo not given) | 8.3 | 5.0 | -4.2 | 1.8 | -1.8 | i
Cn1ccc2c(-c3ccc(CO)cc3)cc3c(c21)C1CCC3C1 (stereo not given) | 13.5 | / | -6.0 | 5.1 | -9.3 | i
O=C(c1ccco1)N1CCN(C(c2ccccc2Cl)c2nnnn2Cc2ccco2)CC1 (stereo not given) | 3.7 | -15.5 | 1.9 | -16.4 | 28.6* | i
Cc1ccc(NS(=O)(=O)c2ccc(-n3cccn3)cc2)cc1F | 18.5 | 0.0 | 1.1 | -6.7 | 10.1 | i
O=C(NN=Cc1ccc(F)cc1)c1cccc(S(=O)(=O)N2CCCC2)c1 | -5.4 | -14.1 | -5.1 | -16.0 | 35.6* | i
CCCCN(C(=O)c1cc(=O)[nH]c2ccccc12)c1c(N)n(CCCC)c(=O)[nH]c1=O | 11.5 | -3.4 | -1.5 | -0.5 | 2.6 | +
Cc1snnc1C(=O)NC(=S)Nc1ccccc1 | -14.6 | -10.4 | 2.9 | 18.8 | -19.7 | i
c1cc2c(cc1CN1CCN(C3CCCCCC3)CC1)OCO2 | 19.9 | -4.2 | -10.0 | -25.2 | 63.5* | i
Oc1ccccc1C=NN1CCCCCC1 | -8.1 | -0.6 | -6.4 | -4.5 | 8.6 | i
CC(=O)Nc1ccc(NC(=O)C(C)N(C)CC(=O)Nc2ccccc2Br)cc1 (stereo not given) | 2.8 | -2.6 | 1.7 | 9.8 | -12.2 | i
COc1ccc(C(=O)Nc2ccc(NC(C)=O)cc2)cc1S(=O)(=O)N1CCCC1 | 7.6 | -2.8 | -4.9 | 8.3 | -0.8 | i
C=CCNC(=O)c1c(N)n(-c2ccc3c(c2)OCO3)c2nc3ccccc3nc12 | 16.0 | -11.3 | -12.0 | -25.0 | 69.4* | i
O=C(O)c1cnc2ccccc2n1 | 37.2* | 4.1 | -2.7 | 0.3 | 3.7 | i
